Compounds with a hit are over-represented: about 18% of the library has one in this group of screens.
DT40 TDP1 no CPT – qHTS for Inhibitors of human tyrosyl-DNA phosphodiesterase 1 (TDP1): qHTS in cells in absence of CPT; DT40 Tdp1-/- hTDP1 cells, no CPT, ATP luminescence, 48 h; Potency, µM (series often up to 46.2 µM), for inactives: top-dose activity change, negative = growth inhibition, usual class: inhibitors; actives 15% (n = 420,000); AID 686978, 2013; further: nearly all actives have a fitted effect of over 55% in size
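Chicken DT40 Tdp1-/- cells stably complemented with human TDP1 were seeded at 400 cells/well with DMSO in place of 20 nM camptothecin. After compound pinning, cells grew at least 48 hr at 37 °C; viability read by CellTiter-Glo luminescence.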
PLK1 PBD block – qHTS for Inhibitors of PLK1-PDB (polo-like kinase 1 - polo-box domain): Primary Screen | Plk1 PBD binding of FITC phosphopeptide, fluorescence polarization | Potency, µM, inactives show max response, negative = inhibition, actives largely listed as inhibitors | actives 2.8% (n = 360,000); further: series mostly up to about 57 µM; nearly all actives have a fitted effect of over 65% in size
Target sequence (P53350 whole entry, looked up, the tested form may be a part): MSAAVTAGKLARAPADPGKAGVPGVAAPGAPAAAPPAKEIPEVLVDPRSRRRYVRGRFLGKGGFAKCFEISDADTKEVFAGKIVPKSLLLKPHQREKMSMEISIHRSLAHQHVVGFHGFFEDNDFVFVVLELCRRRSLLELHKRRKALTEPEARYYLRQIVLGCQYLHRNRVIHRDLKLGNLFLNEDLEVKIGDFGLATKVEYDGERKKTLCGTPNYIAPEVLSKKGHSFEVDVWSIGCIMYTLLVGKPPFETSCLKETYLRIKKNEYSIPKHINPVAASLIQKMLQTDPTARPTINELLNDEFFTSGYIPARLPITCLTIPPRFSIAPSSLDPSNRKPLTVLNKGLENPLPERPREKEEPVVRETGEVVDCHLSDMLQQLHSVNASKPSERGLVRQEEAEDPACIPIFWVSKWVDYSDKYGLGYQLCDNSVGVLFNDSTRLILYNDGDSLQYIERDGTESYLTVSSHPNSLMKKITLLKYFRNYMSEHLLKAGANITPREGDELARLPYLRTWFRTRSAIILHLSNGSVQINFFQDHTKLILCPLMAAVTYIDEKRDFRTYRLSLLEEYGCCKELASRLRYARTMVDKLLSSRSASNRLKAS
TDP1 cell CPT – qHTS for Inhibitors of human tyrosyl-DNA phosphodiesterase 1 (TDP1): qHTS in cells in presence of CPT. Potency, µM (top dose mostly 46.2 µM), for the others: at the highest dose activity change, negative = growth inhibition, hits mostly inhibitors. actives 12% (n = 420,000). chicken DT40 Tdp1-/-;hTDP1 cells + 20 nM CPT, ATP luminescence, 48 h. AID 686979, 2013; further: nearly all actives have a fitted effect of over 55% in size
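Cell growth measured by CellTiter-Glo luminescence after a minimum 48 h, 37 C compound exposure with 20 nM CPT in Tdp1-knockout DT40 cells stably expressing hTDP1, seeded 400/well; qHTS titration format.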
KAT2A inh – qHTS Assay for Inhibitors of GCN5L2 | Histone acetyltransferase KAT2A (Homo sapiens), Q92830 | GCN5L2 HAT assay, ThioGlo1 CoA-SH fluorescence | Potency, µM (titrated, usually from 58.9 µM), inactives show at the top dose activity change, negative = inhibition, usual class: inhibitors | actives 0.21% (n = 390,000) | AID 504327, 2011
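Preincubate 20nM GCN5L2 with compound 15 min, RT → add 50uM ThioGlo1 + 75uM H3(1-25) + 70uM acetyl-CoA → read fluorescence 0 and 20 min. Primary qHTS; fluorescent artifacts likely.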
TDP1 inh – qHTS Assay for Inhibitors of Tyrosyl-DNA Phosphodiesterase (TDP1); AID 485290, 2010; Potency, µM (series often up to 130 µM), inactives show at the highest dose activity change, negative = inhibition, usual class: inhibitors; Tyrosyl-DNA phosphodiesterase 1 (Homo sapiens), Q9NUW8; actives 0.28% (n = 350,000); recombinant TDP1, AlphaScreen DNA substrate cleavage; further: nearly all actives have a fitted effect of over 40% in size
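Tdp1 1 nM final; 15 min RT w/ cpd; substrate 15 nM, 5 min; beads 10 ug/ml, 10 min; AlphaScreen read. Neg ctrl: no enzyme.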
VDR inh – Inhibitors of the vitamin D receptor (VDR): qHTS; Vitamin D3 receptor (Homo sapiens), P11473; VDR-SRC2-3 peptide fluorescence polarization, 2 h; Potency, µM, for inactives: max response, negative = inhibition, usual class: inhibitors; actives 0.93% (n = 400,000); AID 504847, 2011
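Measured by FP: displacement of SRC2-3 coactivator peptide from VDR by library compounds, following a two-hour ambient incubation.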
* = called active by the depositor; ? = inconclusive; · = no result shown. The call rests on the fitted dose curve; in most records, active means well fitted curve in the direction sought with a large enough effect; inconclusive means small, poorly fitted or top-dose-only effect, or another doubt; inactive means no such curve, though single readings can be large; an effect the other way counts as inactive or inconclusive. On the % scale 0 is the no-effect control and ±100 the full control effect; potency means the concentration at half of the fitted maximal effect.

SMILES	DT40 TDP1 no CPT	PLK1 PBD block	TDP1 cell CPT	KAT2A inh	TDP1 inh	VDR inh
CC(=O)c1ccc2c(c1)C1C=CCC1C(c1ccncc1)N2 (stereo unspecified)	?	-16%	-18%	-5%	7%	-16%
COc1ccc(N=C(C)C2=C(O)c3ccccc3C2=O)cc1	?	-7%	23µM*	-2%	5%	20%
CC(C)Cc1ccc(C(=O)NCCOc2ccccc2)o1	-23%	-4%	7%	-8%	-7%	0%
Cc1nn(-c2ccccc2)nc1CNC(=O)C1CCC1	-8%	-4%	-6%	2%	3%	-5%
COc1ccc(N(C(=O)c2snc(C(N)=O)c2N)C(C(=O)NC2CCCCC2)c2ccc(F)cc2)c(OC)c1 (stereo unspecified)	?	-11%	2.9µM*	-4%	·	-3%
CC(C)CN1CC2(CCN(C(=O)c3cnccn3)CC2)C1	3%	·	14%	-1%	·	2%
COc1ccc2c(c1)CC/C(=C\Nc1ccc3c(c1)OCO3)C2=O	?	-18%	15µM*	-13%	9%	-14%
CCOC(=O)c1c(C)oc2nc(C)nc(NCC3CCN(Cc4ccc(Cl)cc4)CC3)c12	?	·	?	-8%	7%	13%
Cn1c(=O)c2cc(NC(=O)CCc3cccc(Cl)c3)ccc2n1Cc1cccc(C(F)(F)F)c1	-24%	2%	-20%	·	·	·
CSc1ccccc1C(=O)NCc1nc(-c2cccc(NC(=O)c3ccoc3C)c2)oc1C	21µM*	·	?	·	·	·
O=C(N/N=C/C(Cl)=C/c1ccccc1)c1ccco1	?	?	?	-15%	0%	-19%
COc1ccc(CC(=O)Nc2cc(S(=O)(=O)N3CCCCC3)ccc2OC(C)C)cc1OC	21µM*	2%	?	·	·	·
Cc1nc2c(N)nn(C)c2nc1C	-3%	-4%	4%	·	·	·
COC(=O)C(C)Oc1ccc(-c2nccc(-c3ccccn3)n2)cc1 (stereo unspecified)	-13%	?	2%	0%	·	-1%
CCc1ccc(NC(=O)C(NS(=O)(=O)c2cccs2)C(C)C)cc1 (stereo unspecified)	?	·	?	-4%	-2%	-23%
COc1ccc(CC2(C)OC(c3ccc(C)cc3)=NN2C(C)=O)cc1 (stereo unspecified)	?	-10%	6%	-4%	1%	10%
CN(C)c1ccc(CNC(=O)Cc2ccc(NC(=O)N3CCCCc4ccccc43)cc2)cc1	21µM*	·	?	-10%	10%	16%
CCN(CC)CCOC(=O)c1ccc(NC(=O)c2cc3cc(OC)ccc3oc2=O)cc1	0.0058µM*	·	0.041µM*	-8%	1%	-3%
CCCOc1ccc(CC(=O)N/N=C\c2ccc(F)cc2)cc1	?	0%	-23%	-9%	·	6%
CC(=O)NC(CSC(CC(=O)c1ccco1)c1ccc(C)cc1)C(=O)O (stereo unspecified)	16µM*	-7%	?	20%	0%	?
COC(=O)c1ccccc1NC(=O)CN(C)S(=O)(=O)c1ccc(OC)c(C)c1	?	-9%	23µM*	-1%	5%	24%
CC(=O)Nc1ccccc1-c1nc(CNC(=O)c2ccc(F)c(F)c2)c(C)o1	-11%	·	-6%	·	·	·
COc1ccc(-c2cn3cccnc3n2)cc1NC(=O)c1cc(C)cc(C)c1	?	·	?	-1%	2%	1%
COCc1cc(S(=O)c2ccc(Cl)cc2)nc(C)n1 (stereo unspecified)	2.9µM*	5.3µM*	4.6µM*	1%	5%	50µM*
Cc1ccc(NC(=O)C2(C)CCN2C(=O)C2(c3ccc(Cl)cc3)CC2)cc1 (stereo unspecified)	18µM*	-4%	15µM*	·	·	·
SMILES	DT40 TDP1 no CPT	PLK1 PBD block	TDP1 cell CPT	KAT2A inh	TDP1 inh	VDR inh
COc1ccccc1N1CC(C(=O)Nc2ccc(N3CCOCC3)cc2)CC1=O (stereo unspecified)	6%	-13%	-9%	-5%	-3%	-19%
C[C@@H]1CN([C@@H](C)CO)S(=O)(=O)c2ccc(Br)cc2O[C@@H]1CN(C)C(=O)c1ccc(F)cc1	?	-6%	21µM*	·	·	·
Cc1cc(=O)oc2c3c(cc(OCC(=O)NCc4cccnc4)c12)OC(C)(C)CC3	?	3%	?	-9%	·	0%
CCn1c(CCNC(=O)c2ccc(OC)cc2)nnc1SCc1ccc(Cl)cc1Cl	?	5%	?	0%	0%	0%
Nc1cccc2cccc([N+](=O)[O-])c12	-29%	-8%	-18%	·	·	0%
Cc1nc2ccccn2c1C(=O)N/N=C/c1ccccc1[N+](=O)[O-]	-1%	-21%	-15%	-4%	4%	-8%
Cc1ccc(-n2c(-c3ccco3)n[nH]c2=S)cc1	0%	-7%	9%	-1%	9%	-15%
CCc1ccc(-c2cn3c(n2)sc2cc(C(=O)NCCC4=CCCCC4)ccc23)cc1	?	·	?	-1%	-1%	9%
CC(=O)N(CCCc1ccc(C(C)(C)C)cc1)CCCN(C)C	?	-6%	15µM*	-2%	9%	-9%
O=c1cc(N2CCCCC2)c(-c2ccccc2)nn1Cc1c(Cl)cccc1Cl	16µM*	27µM*	?	?	5%	-18%
CCOc1ccc(C(=O)Nc2ccc(N3CCN(C)CC3)cc2)cc1Br	29µM*	-1%	?	1%	2%	9%
CCCCOc1ccc(C(=O)Nc2ccc3c(c2)CCCN3S(=O)(=O)c2ccc(C)cc2)cc1	?	·	?	1%	-4%	-1%

Assay outcomes deposited in PubChem BioAssay by National Center for Advancing Translational Sciences (NCATS).
